Experiment [1] deals with Progesterone receptor (Homo sapiens) (UniProt P06401). In words: qHTS assay to identify small molecule antagonists of the progesterone receptor (PR) signaling pathway (AID 1346795; active means well fitted inhibition curve with a large enough effect in the signal ratio in the repeat runs, not every such curve was filed as active; the % refers to the signal ratio). Put shortly:
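Beta-lactamase reporter, HEK293T PR-UAS-bla line; 2% charcoal-stripped FBS; 6 hr pre-incubation, 37C/5% CO2. Compound + R5020 1 nM final, 16 hr. LiveBLAzer B/G FRET substrate, 2 hr RT; fluorescence intensity read.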
On the technique in general: qHTS replaces the single test concentration by a dilution series.

Experiment [2] can be described thus: qHTS assay to identify small molecule antagonists of the progesterone receptor (PR) signaling pathway - cell viability counter screen (AID 1346798). Further: series mostly up to about 92 µM; nearly all actives have a fitted effect of over 50% in size. Put shortly: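 Luminescence readout (CellTiter-Glo, 30 min, RT) of viability in PR-UAS-bla HEK293T cells exposed to compound and R5020 agonist for 16 hr at 37C, 5% CO2; run in the same wells as the beta-lactamase reporter read.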

Experiment [3] is described as follows: qHTS assay to identify small molecule agonists of the progesterone receptor (PR) signaling pathway - cell viability counter screen (AID 1346799; calls by dose curve; further: nearly all actives have a fitted effect of over 45% in size). Put shortly:
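HEK293T PR-UAS-bla, 3,000 cells/well, 2% charcoal-stripped FBS; 6 h settle, compound 16 h at 37C/5% CO2; LiveBLAzer 2 h RT, then CellTiter-Glo 30 min RT, luminescence read.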

Experiment [4] can be described thus: qHTS assay to identify small molecule antagonists of the TGF-beta/Smad signaling pathway - cell viability counter screen (AID 1346824). Further: nearly all actives have a fitted effect of over 50% in size. Put shortly:
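SBE-bla HEK 293T cells, incubated overnight, then compound plus 0.25 ng/mL TGF-beta1 (stock added) for 5 hr at 37 C. Viability was read in the same wells by CellTiter-Glo luminescence after 30 min at room temperature.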

Experiment [5] in a line: qHTS assay to identify small molecule agonists of the TGF-beta/Smad signaling pathway - cell viability counter screen (AID 1346829). Further: top concentration of the series differs between compounds; nearly all actives have a fitted effect of over 45% in size. Put shortly: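 Tox21 qHTS format: SBE-bla HEK 293T cells treated with DMSO-dissolved compounds for 5 hr; CellTiter-Glo luminescence after 30 min at room temperature.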
Experiment [6] can be described thus: qHTS assay to identify small molecule agonists of the TGF-beta/Smad signaling pathway (AID 1346859; active means well fitted activation curve with a large enough effect in the signal ratio in the repeat runs, not every such curve was filed as active; the % refers to the signal ratio; further: series mostly up to about 77 µM). Put shortly: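 Read-out: fluorescence at 460 and 530 nm (405 nm excitation) after a 2 hr room-temperature incubation with beta-lactamase FRET substrate. SBE-bla HEK 293T cells had been treated with test compounds for 5 hr at 37 C.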
Experiment [7] addresses Thyrotropin-releasing hormone receptor (Homo sapiens) (UniProt P34981). As to the kind of experiment: qHTS assay to identify small molecule antagonists of the thyrotropin-releasing hormone receptor (TRHR) signaling pathway (AID 1346877; active means well fitted inhibition curve with a large enough effect in the repeat runs, not every such curve was filed as active; further: series mostly up to about 51 µM). In a few lines:
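TRHR-expressing HEK293 cells were seeded, cultured 18 h at 37 °C, then loaded with calcium dye for 2 h. Compounds were pre-incubated 5 min at room temperature before 1 nM TRH (final) was added, and kinetic fluorescence was recorded for 3 min.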

Experiment [8] can be described thus: Human pregnane X receptor (PXR) small molecule agonists, qHTS cell viability counter screen (AID 1346977). Further: nearly all actives have a fitted effect of over 50% in size. In a few lines:
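Fluorescence read-out (CellTiter-Fluor) of viability in PXR-Luc HepG2 cells, multiplexed with the luciferase agonist read. Compounds in DMSO added after 5hr plating; 24hr total exposure at 37C, 5% CO2.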

The nature of experiment [9]: Caspase-3/7 induction in HepG2 cells by small molecules, qHTS assay (AID 1346978). Further: nearly all actives have a fitted effect of over 15% in size. In a few lines: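 Wild-type HepG2 cells, 2,000/well, settled 5 hr at 37 C and 5% CO2, then compound-treated for 17 hr; caspase-3/7 activity read by luminescent Caspase-Glo 3/7 after 30 min at room temperature.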
The nature of experiment [10]: Caspase-3/7 induction in CHO-K1 cells by small molecules, qHTS cell viability counter screen (AID 1346979). Further: nearly all actives have a fitted effect of over 35% in size. Put shortly: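 CHO-K1 wt, 1,500 cells/well; 5hr pre-incubation 37C/5% CO2; compound pin transfer (DMSO); 16hr exposure; CellTiter-Fluor added, 1hr, fluorescence read.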
A short description of experiment [11]: Caspase-3/7 induction in CHO-K1 cells by small molecules, qHTS assay (AID 1346980). Further: nearly all actives have a fitted effect of over 15% in size. In a few lines: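 Wild-type CHO-K1 cells exposed to compounds for 17hr at 37 C, 5% CO2. Caspase-3/7 activity then measured by Caspase-Glo 3/7 luminescence after 30min at room temperature.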
Experiment [12] in a line: Caspase-3/7 induction in HepG2 cells by small molecules, qHTS cell viability counter screen (AID 1346981). Further: series mostly up to about 92 µM; nearly all actives have a fitted effect of over 30% in size. Put shortly:
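Wild-type HepG2 cells (2,000/well) were allowed to settle for 5 hr at 37 C, 5% CO2, then dosed with compounds in DMSO by pin transfer. After 16 hr at 37 C, CellTiter-Fluor was added and fluorescence read 1 hr later.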

Experiment [13] addresses Nuclear receptor subfamily 1 group I member 2 (Homo sapiens) (UniProt O75469). In words: Human pregnane X receptor (PXR) small molecule agonists, qHTS assay (AID 1346982). Further: nearly all actives have a fitted effect of over 35% in size. Further: potency means the concentration at half of the fitted maximal effect. Put shortly: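 PXR-Luc HepG2 cells (CYP3A4 promoter-driven luciferase) were seeded in medium with 5% charcoal-stripped FBS, left 5 hr at 37 C, then exposed to compounds in DMSO for 24 hr. Luminescence was read after ONE-Glo addition.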

The target in experiment [14] is Nuclear receptor subfamily 1 group I member 2 (Rattus norvegicus) (UniProt Q9R1A7). As to the kind of experiment: Rat pregnane X receptor (rPXR) activation by small molecules, qHTS assay (AID 1346983). Further: nearly all actives have a fitted effect of over 20% in size. The following applies: rPXR luciferase reporter cells, One-Glo luminescence, 24 h; max activation: hits give high values. Put shortly: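 Cell-based rPXR activation assay: rPXR cells, 2,000 per well, rested 5hr at 37 C, then exposed to compounds in DMSO for 24 hr at 37 C. Luciferase activity read by One-Glo luminescence after 30 min at room temperature.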
Sequence of Nuclear receptor subfamily 1 group I member 2 (Rattus norvegicus) (Q9R1A7 whole entry, looked up): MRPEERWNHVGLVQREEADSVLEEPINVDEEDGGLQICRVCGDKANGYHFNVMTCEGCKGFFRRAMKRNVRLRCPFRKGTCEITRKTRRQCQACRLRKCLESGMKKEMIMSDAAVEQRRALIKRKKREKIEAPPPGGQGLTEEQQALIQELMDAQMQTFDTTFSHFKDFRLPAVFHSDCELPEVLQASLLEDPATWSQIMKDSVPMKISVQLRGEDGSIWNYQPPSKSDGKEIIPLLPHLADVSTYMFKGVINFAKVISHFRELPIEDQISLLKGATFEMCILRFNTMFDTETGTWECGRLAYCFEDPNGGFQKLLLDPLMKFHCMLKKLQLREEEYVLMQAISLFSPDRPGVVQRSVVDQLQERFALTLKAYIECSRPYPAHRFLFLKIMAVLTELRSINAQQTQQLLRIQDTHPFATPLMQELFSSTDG

For experiment [15], the target named is Nuclear receptor subfamily 1 group I member 2 (Homo sapiens) (UniProt O75469). In words: CYP3A4 induction through human pregnane X receptor (PXR) by small molecules, qHTS assay (AID 1346984). Further: nearly all actives have a fitted effect of over 40% in size. In a few lines: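 DPX-2 cells (HepG2 co-transfected with PXR and CYP3A4 promoter-luciferase) treated with compounds 24 h at 37C; luciferin-IPA CYP3A4 substrate 3uM final added for 3 h, then One-Glo; luminescence read. qHTS format.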
Sequence of Nuclear receptor subfamily 1 group I member 2 (Homo sapiens) (O75469 whole entry, looked up): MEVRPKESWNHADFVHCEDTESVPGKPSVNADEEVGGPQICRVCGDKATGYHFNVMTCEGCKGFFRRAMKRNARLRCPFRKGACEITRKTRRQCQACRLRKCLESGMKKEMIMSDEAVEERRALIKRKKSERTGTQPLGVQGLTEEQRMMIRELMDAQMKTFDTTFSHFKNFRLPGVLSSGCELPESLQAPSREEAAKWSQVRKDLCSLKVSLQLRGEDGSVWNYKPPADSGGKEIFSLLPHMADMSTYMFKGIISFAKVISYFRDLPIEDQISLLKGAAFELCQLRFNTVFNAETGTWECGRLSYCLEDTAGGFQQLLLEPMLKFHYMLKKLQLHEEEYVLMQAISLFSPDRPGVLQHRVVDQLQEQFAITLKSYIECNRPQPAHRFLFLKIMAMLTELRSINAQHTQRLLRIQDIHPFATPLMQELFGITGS

Experiment [16] has the same target. In words: Human pregnane X receptor (PXR) activation by small molecules, qHTS assay (AID 1346985). Further: nearly all actives have a fitted effect of over 40% in size. In a few lines: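 DPX-2 cells (HepG2 co-transfected with a PXR response element and a CYP3A4-promoter luciferase construct) were seeded at 2,000 per well, rested 5 hr at 37C, then exposed to DMSO-dissolved compounds for 24 hr. Activation was read as luciferase luminescence.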

The target of experiment [17] is Cytochrome P450 2D6 (Homo sapiens) (UniProt P10635). In words: Cytochrome P450 Family 2 Subfamily D Member 6 (CYP2D6) small molecule antagonists: luciferase reporter qHTS assay (AID 1671196). Further: series mostly up to about 120 µM; nearly all actives have a fitted effect of over 50% in size. In a few lines:
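CYP2D6 enzyme–substrate mix was held with compound for 10 min at room temperature, then NADPH regeneration solution was added and the reaction ran 1 h at room temperature. Luciferin product was detected by luminescence after 20 min with detection reagent.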
In general terms: Reporter assays use an easily measured gene product as a stand-in for the process of interest.

The target in experiment [18] is Cytochrome P450 2C19 (Homo sapiens) (UniProt P33261). In words: Cytochrome P450 Family 2 Subfamily C Member 19 (CYP2C19) small molecule antagonists: luciferase reporter qHTS assay (AID 1671197). Further: nearly all actives have a fitted effect of over 65% in size. Further: potency means the concentration at half of the fitted maximal effect. Put shortly: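 Relative luminescence units recorded 20 min after the detection reagent stopped a 1 h, 37C CYP2C19 reaction on proluciferin substrate, which was started by NADPH regeneration following 10 min room-temperature compound preincubation; ketoconazole positive control.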
Sequence of Cytochrome P450 2C19 (Homo sapiens) (P33261 whole entry, looked up): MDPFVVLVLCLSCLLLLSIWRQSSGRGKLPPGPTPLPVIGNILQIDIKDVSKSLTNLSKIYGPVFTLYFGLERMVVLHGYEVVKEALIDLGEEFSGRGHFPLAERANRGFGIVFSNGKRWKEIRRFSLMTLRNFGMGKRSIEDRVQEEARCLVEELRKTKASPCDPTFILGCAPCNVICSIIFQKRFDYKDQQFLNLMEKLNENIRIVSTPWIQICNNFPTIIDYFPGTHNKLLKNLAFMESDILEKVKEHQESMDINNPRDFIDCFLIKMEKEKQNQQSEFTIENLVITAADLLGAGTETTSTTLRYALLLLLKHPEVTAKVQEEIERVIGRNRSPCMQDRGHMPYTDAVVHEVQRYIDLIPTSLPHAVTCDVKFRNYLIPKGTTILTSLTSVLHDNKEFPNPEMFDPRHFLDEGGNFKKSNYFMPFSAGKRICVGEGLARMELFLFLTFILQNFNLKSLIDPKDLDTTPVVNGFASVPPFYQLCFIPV

For experiment [19], the target named is Thyrotropin-releasing hormone receptor (Homo sapiens) (UniProt P34981). As to the kind of experiment: qHTS assay to identify small molecule agonists of the thyrotropin-releasing hormone receptor (TRHR) signaling pathway (AID 1346891; calls by dose curve; further: series mostly up to about 58 µM). In a few lines:
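HEK293/TRHR cells, 1500 per well, 18 h 37 °C; Ca dye 2 h 37 °C; pin-tool compound addition (agonist mode); kinetic fluorescence 3 min, 1 s reads; 15 concentrations, triplicate.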

Unmarked numbers belong to inactive results. Inconclusive results are not listed. The source made the active and inactive calls. Unless noted, the call rests on the fitted dose curve; in most records, active means well fitted curve in the direction sought with a large enough effect in the repeat runs; inconclusive means weak or mixed curves; inactive means no such curve, though single readings can be large; an effect the other way counts as inactive or inconclusive.
On the % scale 0 is the no-effect control and ±100 the full control effect.

Sequence of Progesterone receptor (Homo sapiens) (P06401 whole entry, looked up): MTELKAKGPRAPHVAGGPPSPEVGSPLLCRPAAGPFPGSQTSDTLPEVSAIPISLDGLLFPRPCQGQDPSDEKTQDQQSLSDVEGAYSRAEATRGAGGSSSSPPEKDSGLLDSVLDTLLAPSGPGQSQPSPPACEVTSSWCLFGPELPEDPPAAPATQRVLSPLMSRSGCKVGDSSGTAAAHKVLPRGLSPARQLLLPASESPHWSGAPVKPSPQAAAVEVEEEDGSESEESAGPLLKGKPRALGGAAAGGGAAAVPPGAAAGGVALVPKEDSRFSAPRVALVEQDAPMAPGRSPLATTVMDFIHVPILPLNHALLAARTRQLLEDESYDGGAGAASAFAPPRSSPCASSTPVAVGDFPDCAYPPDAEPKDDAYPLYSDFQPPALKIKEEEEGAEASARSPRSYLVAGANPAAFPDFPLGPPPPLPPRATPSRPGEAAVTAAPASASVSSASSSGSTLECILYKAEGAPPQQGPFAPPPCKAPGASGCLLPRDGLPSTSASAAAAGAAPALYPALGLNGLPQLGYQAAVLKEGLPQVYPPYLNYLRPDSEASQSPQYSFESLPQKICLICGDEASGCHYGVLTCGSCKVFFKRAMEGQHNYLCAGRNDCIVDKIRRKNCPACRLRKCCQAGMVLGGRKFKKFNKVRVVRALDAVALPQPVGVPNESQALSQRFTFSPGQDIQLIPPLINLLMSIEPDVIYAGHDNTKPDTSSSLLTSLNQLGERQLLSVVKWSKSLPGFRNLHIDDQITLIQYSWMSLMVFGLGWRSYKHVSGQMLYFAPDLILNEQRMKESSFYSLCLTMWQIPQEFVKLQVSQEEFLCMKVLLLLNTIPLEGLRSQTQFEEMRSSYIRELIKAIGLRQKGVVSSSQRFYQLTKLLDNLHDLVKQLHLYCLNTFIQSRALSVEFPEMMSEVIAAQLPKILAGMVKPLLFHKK
Sequence of Thyrotropin-releasing hormone receptor (Homo sapiens) (P34981 whole entry, looked up): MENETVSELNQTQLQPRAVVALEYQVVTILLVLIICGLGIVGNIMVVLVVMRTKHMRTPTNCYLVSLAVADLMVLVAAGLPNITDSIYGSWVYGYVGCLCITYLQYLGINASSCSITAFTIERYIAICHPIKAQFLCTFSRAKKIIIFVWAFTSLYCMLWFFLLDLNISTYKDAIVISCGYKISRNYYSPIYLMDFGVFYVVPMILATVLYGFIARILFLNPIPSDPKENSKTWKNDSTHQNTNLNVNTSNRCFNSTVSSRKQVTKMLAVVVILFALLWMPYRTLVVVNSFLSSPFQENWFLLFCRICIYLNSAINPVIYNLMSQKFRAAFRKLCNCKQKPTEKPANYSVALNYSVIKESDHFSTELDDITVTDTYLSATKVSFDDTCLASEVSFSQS
Sequence of Cytochrome P450 2D6 (Homo sapiens) (P10635 whole entry, looked up): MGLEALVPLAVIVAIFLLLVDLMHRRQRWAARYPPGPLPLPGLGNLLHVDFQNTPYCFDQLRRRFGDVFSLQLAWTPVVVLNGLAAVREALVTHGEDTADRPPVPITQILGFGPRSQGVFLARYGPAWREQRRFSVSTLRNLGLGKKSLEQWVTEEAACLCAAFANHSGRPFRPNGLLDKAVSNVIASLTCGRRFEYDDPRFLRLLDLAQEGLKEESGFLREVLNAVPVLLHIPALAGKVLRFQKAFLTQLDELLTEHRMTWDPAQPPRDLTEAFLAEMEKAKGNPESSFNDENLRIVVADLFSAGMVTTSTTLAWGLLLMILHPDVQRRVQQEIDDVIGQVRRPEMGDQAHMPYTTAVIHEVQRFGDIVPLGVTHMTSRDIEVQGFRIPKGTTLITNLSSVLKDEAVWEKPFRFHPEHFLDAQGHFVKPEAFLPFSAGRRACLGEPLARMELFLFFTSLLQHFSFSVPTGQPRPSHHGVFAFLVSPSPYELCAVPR

As to `CC(=O)Oc1cccc(C)c1`, the Potency entry in [1], in [2], in experiment [3], in experiment [8], in [10] and in [12] was “inactive” each time. Further, the Potency entry in experiment [13], in [15], in experiment [16], in experiment [17] and in experiment [18] was “inactive” in each case. Also, the result in [4], in experiment [5], in [6], in experiment [7], in experiment [9] and in experiment [11] was inactive. The max activation in experiment [14] was -3.04%.

In the case of `CC(COc1ccccc1)NN` (centres undefined), the Potency entry in experiment [1], in experiment [2], in [3], in experiment [8], in [10] and in [12] was “inactive” throughout. The Potency result in [13], in [17] and in experiment [18] was “inactive” in each case. Further, the outcome in [4], in experiment [5], in experiment [6], in [9] and in experiment [11] was inactive.

As for `CC(C)COC(=O)c1ccc(N)cc1`, the Potency entry in [1], in experiment [2], in experiment [3], in [19], in experiment [8] and in experiment [10] was “inactive” in each case. Besides, the Potency entry in experiment [12], in experiment [15], in experiment [16] and in experiment [17] was “inactive” in each case. Besides, the result in experiment [4], in experiment [5], in [6], in experiment [7] and in [9] was inactive. In addition, the Potency is 21.1 µM (active) in experiment [13] and 21.9 µM (active) in [18]. Moreover, the max activation in [14] was 0.562%.

Consider `O=[N+]([O-])c1ccc(/C=N\O)o1`, for which the Potency entry in experiment [1], in experiment [2], in experiment [3], in experiment [8], in experiment [12] and in experiment [15] was “inactive” each time. For the same compound, the Potency result in [16], in experiment [17] and in [18] was “inactive” throughout. Besides, the call in experiment [4], in experiment [5], in experiment [6], in experiment [7], in [9] and in experiment [11] was inactive. Moreover, in [14], the max activation was -2.63%.

Regarding `CC(=O)c1ccc2ccccc2c1`, the Potency result in experiment [1], in experiment [2], in experiment [3], in experiment [19], in experiment [8] and in [10] was “inactive” each time. The Potency result in experiment [12] and in experiment [13] was “inactive” in each case. Besides, the compound was classed as inactive in experiment [4], in [5], in experiment [6] and in experiment [7]. In [18], the Potency is 28.3 µM (active).

With `CCC(=O)OCc1ccccc1`, the Potency entry in experiment [1], in experiment [2], in [3], in experiment [19], in experiment [8] and in experiment [10] was “inactive” throughout. Moreover, the Potency entry in experiment [12], in [13] and in experiment [18] was “inactive” each time. For the same compound, the call in experiment [4], in [5], in experiment [6], in experiment [7], in experiment [9] and in [11] was inactive.

The values above are taken from PubChem BioAssay (Tox21).
